The values below come from the supplement of paper PMC9135407.

Molecules are shown by their SMILES. Values joined by “and” are separate entries in the source; they are usually repeats but may differ in a detail not shown here. Equal values may be shown once. Where a name gives a salt, the structure may show the parent alone. The campaign covered roughly 5,800 compounds. About 620 (11%) showed activity. For the sample, actives were picked, then their nearest neighbours and some compounds at random. Values without a mark were called inactive.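 How the source made its calls: active = score above a cut-off or among the top three wells of a plate; in these data no inactive exceeds 0.85.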

For this test, the system named is primary human hepatic stellate cells (donor 1). As to the kind of experiment: scaled lipid accumulation score (0 = DMSO-like, 1 = nortriptyline-like); higher = stronger HSC inactivation (lipid re-accumulation), active = hit call of the paper. To be noted: 48 h.
[1] abbreviates: library stock concentration: 1 mM.
The mark [2] stands for this setting: library stock concentration: 3.33 mM.
Setting [3] is: library stock concentration: 10 mM.
Where [4] appears, read: library stock concentration: 400 uM.
[5] abbreviates: library stock concentration: 2 mM.

As to `CCCCCCCCCC(=O)OCC(CO)OC(=O)CCCCCCCCC` (stereo not drawn) [1,2-Didecanoyl-sn-glycerol], under setting [1], the “scaled lipid accumulation score” value was ≤ 0. On the same count and under the same terms, the same measure for `CCCCCCCCCC(=O)OCC(CO)OC(=O)CCCCCCCCC` (stereo not drawn) [1,2-Didecanoyl-glycerol (10:0)]: ≤ -0.021; for `CCCCCC(O)C=CC1CC2CC(C1CC=CCCCC(=O)O)C2(C)C` [15(R)-Pinane Thromboxane A2]: ≤ 0.

As for `Cc1onc(-c2ccccc2)c1-c1ccc(S(N)(=O)=O)cc1` [Valdecoxib], the “scaled lipid accumulation score” value runs as follows: under setting [2], ≤ 0; under setting [3], 0.226 and 0.088. Regarding `Cc1onc(-c2ccccc2)c1-c1ccc(S(N)(=O)=O)cc1`, the “scaled lipid accumulation score” value under setting [3] is ≤ 0. For the molecule `CCCCCCCCCCCCCCCC(=O)OC` [Palmitic Acid methyl ester], the “scaled lipid accumulation score” value under setting [1] was 0.031.

Turning to `O=P(O)(O)OC1C(O)C(OP(=O)(O)O)C(O)C(OP(=O)(O)O)C1O` [D-myo-Inositol-1,3,5-triphosphate (sodium salt)], the “scaled lipid accumulation score” value under setting [1] is 0.025.

As for `O=C(O)Cc1sc(-c2ccccc2)nc1-c1ccc(Cl)cc1` [Fentiazac], the “scaled lipid accumulation score” value (library stock concentration: 6.1 mM) is 0.006. As to `CCCCC[C@H](O)/C=C/[C@H]1CCC(=O)[C@@H]1CCCCCCC(=O)O` [11-deoxy Prostaglandin E1], the “scaled lipid accumulation score” value under setting [1] was 0.015.

For the molecule `CC(C)=CCC[C@](C)(O)C1CC=C(C)CC1` (stereo partly drawn) [Bisabolol], the “scaled lipid accumulation score” value under setting [3] was 0.049. For `Cl.Cl.NC1(c2ccc(-c3nc4ccn5c(=O)[nH]nc5c4cc3-c3ccccc3)cc2)CCC1` [listing 1 of 2 here], the “scaled lipid accumulation score” value runs as follows: under setting [4], 1.07 (active); under setting [5], 1.23 (active). Consider `Cl.Cl.NC1(c2ccc(-c3nc4ccn5c(=O)[nH]nc5c4cc3-c3ccccc3)cc2)CCC1` [listing 2 of 2 here], for which the “scaled lipid accumulation score” value is 1.35 (active) under setting [2] and 1.02 (active) under setting [3]. For the molecule `O=C1C(=Cc2ccc(O)cc2)C2=Nc3ccccc3C2=C1C1=C2C(=Nc3ccccc32)C(=Cc2ccc(O)cc2)C1=O` [Scytonemin, Lyngbya sp.], the “scaled lipid accumulation score” value under setting [2] was ≤ 0. Take `COc1ccc2cc(C(C)C(=O)O)ccc2c1` (stereo not drawn) [Naproxen(+)]: the “scaled lipid accumulation score” value (library stock concentration: 8.7 mM) is 0.014 and the “scaled lipid accumulation score” value under setting [3] was ≤ 0. With `CCCCCC(=O)CC[C@@H]1[C@@H](C/C=C\CCCC(=O)OC(C)C)[C@@H](O)C[C@H]1O`, the “scaled lipid accumulation score” value under setting [1] is ≤ 0. Still for that read-out and setting: the same measure for `Nc1nc2[nH]c(=O)[nH]c2c(=O)[nH]1` [8-hydroxy Guanine (hydrochloride)]: ≤ 0; for `CCCCC1C(=O)CCC2C(CCCCCCC(=O)O)C(=O)CC12` (stereo not drawn) [Bicyclo Prostaglandin E1]: ≤ 0. As for `CC(C)c1ccc2c(c1)CC[C@H]1[C@](C)(CN)CCC[C@]21C` [Lylamine hydrochloride], the “scaled lipid accumulation score” value under setting [3] was 0.527. As for `CC(C)c1ccc2c(c1)CC[C@H]1[C@](C)(CN)CCC[C@]21C.Cl` [Leelamine (hydrochloride)], under setting [1], the “scaled lipid accumulation score” value was 0.297 (active). Still for that read-out and setting: to `CCCCCCCCCCCC(=O)NC[C@]1(C)CCC[C@]2(C)c3ccc(C(C)C)cc3CCC12` (stereo partly drawn) [Lauric Acid Leelamide] belongs 0.012. With `CN(C)C(=O)c1ccc(S(=O)(=O)c2ccc(NC(=O)C(C)(O)C(F)(F)F)c(Cl)c2)cc1` (stereo not drawn), the “scaled lipid accumulation score” value reads like this: under setting [2], ≤ -0.009; under setting [3], ≤ 0.

For the molecule `CCCC/C=C/C=C/C=C\CCCCCCCC(=O)O` [9(Z),11(E),13(E)-Octadecatrienoic Acid], the “scaled lipid accumulation score” value under setting [1] was ≤ 0. As for `Cc1ccc(NC(=O)Nc2cc(C(F)(F)F)ccc2F)cc1Nc1ccc2c(c1)NC(=O)/C2=C\c1ccc[nH]1`, the “scaled lipid accumulation score” value is 0.038 (library stock concentration: 80 uM) and 0.353 under setting [4]. As to `O=C1Nc2ccc(-c3cccnc3)cc2/C1=C/c1ccc[nH]1` [JAK3 Inhibitor VI], under setting [2], the “scaled lipid accumulation score” value is ≤ 0. Take `Cc1ccc(NC(=O)Nc2cc(C(F)(F)F)ccc2F)cc1Nc1ccc2c(c1)NC(=O)C2=Cc1ccc[nH]1`: the “scaled lipid accumulation score” value is 1.14 (active) under setting [5] and 1.61 (active) under setting [3]. For the molecule `CCCCc1c(-c2ccc(OC)cc2)[nH]c2nccnc12` [Aloisine, RP106], the “scaled lipid accumulation score” value under setting [2] was 0.036. Same read-out and setting: the same measure for `N#C/C(=C(/N)Sc1ccccc1N)c1cccc(C(O)c2ccncc2)c1` (stereo not drawn) [MEK Inhibitor I]: ≤ 0. In the case of `NC(=O)N1c2ccccc2C=Cc2ccccc21` [Carbamazepine], the “scaled lipid accumulation score” value was ≤ 0. Also, under setting [2], the “scaled lipid accumulation score” value is 0.025. The “scaled lipid accumulation score” value under setting [3] is ≤ 0 and 0.28. In the case of `OCCN1CCN(CCCN2c3ccccc3Sc3ccc(Cl)cc32)CC1`, the “scaled lipid accumulation score” value under setting [3] was 0.962 (active). Take `Cl.Cl.OCCN1CCN(CCCN2c3ccccc3C=Cc3ccccc32)CC1` [Opipramol dihydrochloride]: the “scaled lipid accumulation score” value under setting [3] is 0.885 (active). With `OCCN1CCN(CCCN2c3ccccc3Sc3ccc(Cl)cc32)CC1` [Perphenazine] [listing 1 of 2 here], the “scaled lipid accumulation score” value is 0.75. Further, the “scaled lipid accumulation score” value (library stock concentration: 5 mM) is 0.605. Also, the “scaled lipid accumulation score” value under setting [3] is 0.329. On to `OCCN1CCN(CCCN2c3ccccc3Sc3ccc(Cl)cc32)CC1` [Perphenazine] [listing 2 of 2 here], for which the “scaled lipid accumulation score” value under setting [3] is 0.916 (active). On the same count and under the same terms, the same measure for `NC(=O)N1c2ccccc2C=Cc2ccccc21`: ≤ 0. Regarding `CN1CCN(CCCN2c3ccccc3Sc3ccc(Cl)cc32)CC1` [Prochlorperazine edisylate], the “scaled lipid accumulation score” value runs as follows: (library stock concentration: 3.5 mM) 0.713; under setting [3], 0.523. Turning to `CN1CCN(CCCN2c3ccccc3Sc3ccc(Cl)cc32)CC1` [Prochlorperazine dimaleate], the “scaled lipid accumulation score” value is 0.696. Under setting [3], the “scaled lipid accumulation score” value is 0.815. Turning to `CCCCC[C@](C)(O)/C=C/[C@H]1C(=O)C[C@H](O)[C@@H]1C/C=C\CCCC(=O)O` [15(S)-15-methyl Prostaglandin D2], under setting [1], the “scaled lipid accumulation score” value is ≤ 0. `COC1CCC(C(=O)c2ccc3nc4c(cc3c2)CCCO4)CC1` (stereo not drawn): under setting [3], the “scaled lipid accumulation score” value is ≤ -0.001. As to `NCC(O)c1ccc(O)c(O)c1` (stereo not drawn), the “scaled lipid accumulation score” value under setting [3] was ≤ 0. As for `COC(=O)/C=C/c1cccc(N(Cc2ccc(-c3ccc(N(C)C)cc3)cc2)C(=O)C2CCCCC2)c1` [Fexaramine], under setting [3], the “scaled lipid accumulation score” value is 0.006. As to `CC(NC(=O)Cc1cc(F)cc(F)c1)C(=O)NC1C(=O)N(C)c2ccccc2-c2ccccc21` (stereo not drawn), the “scaled lipid accumulation score” value is ≤ 0 under setting [2] and 0.235 under setting [3]. With `N[C@@H](Cc1ccc(O)c(I)c1)C(=O)O` [3-Iodo-L-tyrosine], the “scaled lipid accumulation score” value under setting [3] is ≤ -0.055. With `CCOC(=O)c1ccnc(C(=O)OCC)c1`, the “scaled lipid accumulation score” value under setting [1] is ≤ 0. Still for that read-out and setting: to `CC/C=C\C/C=C\C/C=C\CCCCCCCCCC(=O)O` [Eicosatrienoic acid (20:3 n-3)] belongs 0.075. As to `Nc1nnc(Sc2ncc([N+](=O)[O-])s2)s1`, under setting [3], the “scaled lipid accumulation score” value is 0.438. As to `O=c1[nH]nc(Sc2ncc([N+](=O)[O-])s2)n1-c1ccc2c(c1)OCCO2`, the “scaled lipid accumulation score” value under setting [3] was 1.25 (active).

Consider `O=C1NCCN1c1ncc([N+](=O)[O-])s1` [Niridazole], for which the “scaled lipid accumulation score” value was ≤ 0.

Turning to `CCCCC[C@H](O)/C=C/[C@@H]1[C@@H](CCCCCCCO)[C@@H](O)C[C@H]1O` [Prostaglandin F1.alpha. Alcohol], under setting [1], the “scaled lipid accumulation score” value was ≤ 0. In the case of `CCCCC(=O)Oc1ccccc1C(=O)O` [Valeroyl Salicylate], the “scaled lipid accumulation score” value under setting [1] was ≤ 0. On to `CC[C@H](CO)Nc1nc(NCc2ccc(-c3ccccn3)cc2)c2ncn(C(C)C)c2n1` [CR8, (R)-Isomer], for which the “scaled lipid accumulation score” value under setting [2] is ≤ 0. Take `CCOC(=O)c1ncc2[nH]c3cccc(OC(C)C)c3c2c1C`: the “scaled lipid accumulation score” value under setting [3] is 0.014. Consider `Cc1nc(N=Nc2cc(S(=O)(=O)O)c3cc([N+](=O)[O-])cc(S(=O)(=O)O)c3c2)c(COP(=O)(O)O)c(C=O)c1O` [PPNDS tetrasodium], for which the “scaled lipid accumulation score” value under setting [3] was 0.229. In the case of `CCCNCC(O)COc1ccccc1C(=O)CCc1ccccc1` (stereo not drawn) [Propafenone hydrochloride], the “scaled lipid accumulation score” value was 0.742. Besides, the “scaled lipid accumulation score” value (library stock concentration: 5.3 mM) is 0.429. Further, under setting [3], the “scaled lipid accumulation score” value is 0.365. As to `O=C(O)COc1ccc(OCCNC[C@H](O)COc2ccccc2)cc1` [ICI 215,001 hydrochloride], the “scaled lipid accumulation score” value under setting [3] is 0.013. On to `CCCNCC(O)COc1ccccc1C(=O)CCc1ccccc1` (stereo not drawn) [Propafenone HCl], for which the “scaled lipid accumulation score” value reads like this: under setting [2], 0.241; under setting [3], 0.684. In the case of `CCCNCC(O)COc1ccccc1C(=O)CCc1ccccc1` (stereo not drawn) [Rythmol], under setting [3], the “scaled lipid accumulation score” value was 0.811.

Consider `N#Cc1ccccc1OCC(O)CNCCNC(=O)Nc1ccccc1` (stereo not drawn), for which, under setting [3], the “scaled lipid accumulation score” value was 0.135. `CCCNCC(O)COc1ccccc1C(=O)CCc1ccccc1` (stereo not drawn) [Propafenone]: the “scaled lipid accumulation score” value (library stock concentration: 5.9 mM) was 0.566. Regarding `COCCNC(=O)COc1ccc(OCCNC[C@H](O)COc2ccccc2)cc1` [ZD 7114 hydrochloride], the “scaled lipid accumulation score” value under setting [3] was 0.134. Consider `CCCNCC(O)COc1ccccc1C(=O)CCc1ccccc1.Cl` (stereo not drawn) [Propafenone hydrochloride], for which the “scaled lipid accumulation score” value under setting [3] was 0.887 (active).

In the case of `CC(C)ON(CC(=O)NO)S(=O)(=O)c1ccc(-c2ccccc2)cc1`, the “scaled lipid accumulation score” value under setting [1] is ≤ 0.

For `O=C1NN(C(=O)Nc2ccc(Br)cc2)[C@@H](c2ccccc2)[C@@H]1c1ccccc1`, the “scaled lipid accumulation score” value under setting [3] is 0.026.

Take `COc1cccc(-c2cc(F)ccc2C2Cc3nc(N)nc(C)c3C(=O)N2)n1` (stereo not drawn): the “scaled lipid accumulation score” value under setting [2] is 0.806. `COc1cccc(-c2cc(F)ccc2[C@H]2Cc3nc(N)nc(C)c3C(=O)N2)n1`: the “scaled lipid accumulation score” value under setting [3] was 0.937 (active). On to `COc1ccc(-c2cc3c(C)nc(N)nc3n([C@H]3CC[C@H](OCCO)CC3)c2=O)cn1`, for which the “scaled lipid accumulation score” value is ≤ 0 under setting [2] and 0.45 under setting [3].

Turning to `Cc1ccsc1C(=CCCN1CCC[C@@H](C(=O)O)C1)c1sccc1C`, the “scaled lipid accumulation score” value under setting [3] is ≤ 0. In the case of `O=C1N[C@@H]2[C@@H](O)[C@@H](O)[C@H](O)[C@@H](CO)N2C1=O` [Kifunensine], the “scaled lipid accumulation score” value under setting [1] is 0.034. Take `CC(CCCCC(=O)Nc1ccc(C(F)(F)F)cc1)NCCc1cnc[nH]1` (stereo not drawn) [HTMT dimaleate]: the “scaled lipid accumulation score” value under setting [3] is 0.519. For `NC(=O)CCCSc1nc(N)nc(-c2c(Cl)cc3c4c(cccc24)COC3)n1`, the “scaled lipid accumulation score” value reads like this: under setting [2], 0.86 (active); under setting [3], 0.886 (active). `O=P(O)(O)OC1[C@H](O)[C@H](O)C(O)[C@H](O)[C@H]1O` (stereo partly drawn) [D-myo-Inositol-1-phosphate (sodium salt)]: under setting [1], the “scaled lipid accumulation score” value is 0.012.
